A short description of experiment [1]: P-glycoprotein substrates identified in KB-8-5-11 adenocarcinoma cell line, qHTS therapeutic library screen (AID 1346987). Also: nearly all actives have a fitted effect of over 65% in size. In outline: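 In this qHTS, P-gp-rich KB-8-5-11 cells received library compounds across a concentration range. Viability was quantified by luminescence after 72 h at 37 degree C.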
Background: Quantitative high-throughput screening tests each substance at several concentrations.

Experiment [2] is described as follows: NS1 protein of Zika virus - qHTS assay to identify small molecule inhibitors in human HEK 293 cells (AID 1347053). Also: nearly all actives have a fitted effect of over 55% in size. The essentials: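 In this cell-based screen, HEK 293 cultures received compound for one hour before Zika MR766 at MOI = 0.5. NS1 was quantified 24 hours later by TR-FRET, normalized to virus-free wells and infected wells.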
Experiment [3] in a line: qHTS of pediatric cancer cell lines to identify multiple opportunities for drug repurposing: Primary screen for SJ-GBM2 cells (AID 1347091). In outline: (§1)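 Viability measured as metabolically active cells via CellTiter-Glo luminescence following 48 hours of compound exposure, 11-point dilutions in confirmatory testing. 500-1,000 cells/well plated 5 hours before dosing; controls were DMSO and 2.3 µM bortezomib.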

Experiment [4] is described as follows: qHTS of pediatric cancer cell lines to identify multiple opportunities for drug repurposing: Primary screen for A673 cells (AID 1347092). Also: nearly all actives have a fitted effect of over 45% in size. In outline:
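Cells are plated, rested 5 h, dosed by pintool, incubated 48 h, then lysed with CellTiter-Glo and read by luminescence. DMSO is the neutral control; bortezomib at 2.3 uM final is the positive control.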

Experiment [5] can be described thus: qHTS of pediatric cancer cell lines to identify multiple opportunities for drug repurposing: Primary screen for SK-N-MC cells (AID 1347093). The essentials:
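Metabolically active cells were quantified by ATP-dependent luminescence (CellTiter-Glo, 15 min at room temperature) following 48 h treatment. Cells had been plated at 500-1,000 per well and settled for 5 h beforehand.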

Experiment [6] is described as follows: qHTS of pediatric cancer cell lines to identify multiple opportunities for drug repurposing: Primary screen for BT-37 cells (AID 1347094). In outline:
(§2)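 ATP-based luminescence (CellTiter-Glo) quantifies viability after a 48-hour exposure. Compounds are dosed across 8 or 11 final concentrations; DMSO and 2.3 µM bortezomib serve as controls.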

Experiment [7] can be described thus: qHTS of pediatric cancer cell lines to identify multiple opportunities for drug repurposing: Primary screen for NB-EBc1 cells (AID 1347095). In outline: as §2
Experiment [8] can be described thus: qHTS of pediatric cancer cell lines to identify multiple opportunities for drug repurposing: Primary screen for Saos-2 cells (AID 1347097). Also: nearly all actives have a fitted effect of over 40% in size. In outline:
as §2

Experiment [9] is described as follows: qHTS of pediatric cancer cell lines to identify multiple opportunities for drug repurposing: Primary screen for SK-N-SH cells (AID 1347098). Also: nearly all actives have a fitted effect of over 65% in size. In outline:
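Cells (500-1,000/well) rested 5 h, then received compounds for 48 h; metabolically active cells were measured by CellTiter-Glo luminescence. Final concentrations spanned up to 46 µM (MIPE, 11-point) or 0.59 nM-46 µM (NPC, 8-point) in primary screens, 11-point in follow-ups.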

Experiment [10] can be described thus: qHTS of pediatric cancer cell lines to identify multiple opportunities for drug repurposing: Primary screen for NB1643 cells (AID 1347099). Also: nearly all actives have a fitted effect of over 50% in size. In outline:
as §2

Experiment [11] can be described thus: qHTS of pediatric cancer cell lines to identify multiple opportunities for drug repurposing: Primary screen for LAN-5 cells (AID 1347100). In outline: (§3)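 Viability after 48 h compound treatment at 37C, 500-1,000 cells/well, read as ATP luminescence with CellTiter-Glo. Primary screens used 11-point (MIPE, 0.78 nM-46 µM) or 8-point (NPC, 0.59 nM-46 µM) final concentrations; follow-up screens used 11-point dilutions.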

A short description of experiment [12]: P-glycoprotein substrates identified in KB-3-1 adenocarcinoma cell line, qHTS therapeutic library screen (AID 1346986). Also: nearly all actives have a fitted effect of over 60% in size.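 Also: potency is for cytotoxicity meaning loss of cell viability.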 In outline:
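Viability by CellTiter-Glo after 72 h compound exposure at 37 degree C, 5% CO2. Cytotoxic call: curve class -1.1 to -2.4, maximum response >50%, AC50 < 10 uM, compared across KB-3-1 and P-gp-overexpressing KB-8-5-11.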

Experiment [13] can be described thus: qHTS of pediatric cancer cell lines to identify multiple opportunities for drug repurposing: Primary screen for U-2 OS cells (AID 1347096). Also: nearly all actives have a fitted effect of over 50% in size. In outline:
as §3

Experiment [14] can be described thus: qHTS of pediatric cancer cell lines to identify multiple opportunities for drug repurposing: Primary screen for TC32 cells (AID 1347089). Also: nearly all actives have a fitted effect of over 60% in size. In outline: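 Measured quantity: luminescence from CellTiter-Glo, reflecting metabolically active TC32 cells following 48 h of compound. Curves came straight from multi-point titrations, with 8 or 11 points in primary and 11 in confirmatory screening.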

Experiment [15] is described as follows: qHTS of pediatric cancer cell lines to identify multiple opportunities for drug repurposing: Primary screen for DAOY cells (AID 1347090). Also: nearly all actives have a fitted effect of over 55% in size. The essentials: as §1

The structures appear in SMILES notation. Inconclusive results are not listed. Calls of active or inactive are those of the source. Calls follow the shape of the dose curve; as a rule, active = well fitted curve in the direction sought with a large enough effect; inconclusive = small, poorly fitted or top-dose-only effect, or another doubt; inactive = no such curve, though single readings can be large; an effect the other way counts as inactive or inconclusive.

Among the data in PubChem BioAssay (NCATS) are Potency values, retold here.
Potency is read from the fitted curve at half-maximal effect.

`Cn1cc(-c2cnn3c(N)c(Br)c([C@H]4CCCNC4)nc23)cn1`: the Potency entry in [1] was “inactive”. In addition, the Potency in experiment [2] was 0.833 µM (active); in experiment [3], 0.235 µM (active); in experiment [4] it was 0.059 µM (active); in experiment [5] it was 0.0935 µM (active); in [6], 0.685 µM (active); in [7], 0.264 µM (active). In addition, the Potency is 1.48 µM (active) in experiment [8], 17.1 µM (active) in [9], 1.32 µM (active) in [10] and 0.743 µM (active) in experiment [11].

On to `CC(C)(C)c1nc2c3cc[nH]c(=O)c3c3cc(F)ccc3c2[nH]1`, for which the Potency in [12] was 7.31 µM (active); in experiment [1], 5.17 µM (active); in [5], 1.18 µM (active); in experiment [9] it was 9.61 µM (active); in experiment [11], 2.35 µM (active). Moreover, the Potency result in [2], in [6], in experiment [7] and in [13] was “inactive” in each case.

Turning to `O=c1c(O)c(-c2ccc(O)c(O)c2)oc2cc(O)ccc12`, the Potency in experiment [1] is 13.2 µM (active); in experiment [3], 18.7 µM (active); in experiment [4], 29.6 µM (active); in experiment [5] it was 20.9 µM (active); in experiment [6] it was 24.3 µM (active); in [7], 23.5 µM (active). Moreover, the Potency was 16.6 µM (active) in experiment [8], 27.1 µM (active) in experiment [9], 20.9 µM (active) in experiment [10] and 16.6 µM (active) in experiment [11]. The Potency entry in [2], in experiment [14] and in experiment [13] was “inactive” throughout.

As to `CCc1c(O)cc(O)c(C(=O)c2ccc(OCCN3CCOCC3)c(OC)c2)c1CC(=O)N(CCOC)CCOC`, the Potency result in experiment [1], in experiment [2] and in experiment [13] was “inactive” throughout. The Potency in [14] was 2.94 µM (active); in experiment [15], 14.8 µM (active); in experiment [5] it was 0.526 µM (active); in experiment [6], 1.09 µM (active); in experiment [7] it was 4.18 µM (active); in experiment [10], 0.935 µM (active). For the same molecule, in experiment [11], the Potency was 0.59 µM (active).

Turning to `C[C@H](NC(=O)C(C#N)=Cc1cccc(Br)n1)c1ccccc1`, the Potency in experiment [1] is 20.9 µM (active); in experiment [3], 2.96 µM (active); in experiment [4], 14.8 µM (active); in experiment [5] it was 11.8 µM (active); in [7], 7.43 µM (active); in experiment [10], 16.6 µM (active). In addition, the Potency in experiment [11] is 16.6 µM (active). The Potency result in experiment [14] is “inactive”.

Turning to `Cc1cnn(C)c1C(=O)Nc1cc(Nc2ccc3c(C=Cc4ccccn4)n[nH]c3c2)ccc1F`, the Potency in experiment [1] is 5.26 µM (active); in [3], 18.7 µM (active); in experiment [4], 14.8 µM (active); in [6], 24.3 µM (active); in experiment [8], 20.9 µM (active); in experiment [10], 14.8 µM (active). Moreover, in experiment [11], the Potency was 14.8 µM (active).

In the case of `N[C@H]1CN(c2c(F)cc3c(=O)c(C(=O)O)cn(C4C[C@@H]4F)c3c2Cl)CC12CC2` (some centres undefined), the Potency entry in experiment [1], in [2], in [14], in [15], in experiment [4] and in experiment [5] was “inactive” throughout. Also, the Potency result in experiment [6], in experiment [7], in [13], in experiment [8], in experiment [9] and in experiment [10] was “inactive” throughout. Also, the Potency in experiment [11] is 21.1 µM (active).

Turning to `CON=C(C(=O)N[C@@H]1C(=O)N2C(C(=O)O)=C(Cn3ccc(=N)n3CCO)CS[C@H]12)c1csc(N)n1`, the Potency entry in experiment [12], in [1], in [2], in [14], in [3] and in experiment [4] was “inactive” throughout. Besides, the Potency entry in [6], in [7], in experiment [13], in experiment [8] and in experiment [11] was “inactive” throughout.

As for `CC[C@H]1OC(=O)[C@H](C)[C@@H](O[C@H]2C[C@@](C)(OC)[C@@H](O)[C@H](C)O2)[C@H](C)[C@@H](O[C@@H]2O[C@@H](C)C[C@H](N(C)C)[C@@H]2O)[C@](C)(O)C[C@@H](C)C(=O)[C@H](C)[C@@H](O)[C@]1(C)O`, the Potency result in experiment [1], in [2], in [14], in experiment [15], in [6] and in experiment [7] was “inactive” throughout. Moreover, the Potency result in experiment [13], in [8], in experiment [9], in [10] and in experiment [11] was “inactive” throughout.

For `O=C(O)CCCCCC(=O)NN=C1CCCC1`, the Potency entry in experiment [1], in [2], in [14], in experiment [15], in experiment [6] and in experiment [7] was “inactive” throughout. Besides, the Potency result in [13], in experiment [8], in [10] and in experiment [11] was “inactive” in each case.

Regarding `Cn1cc(CNCC2CCN(c3ncc(C(=O)NO)cn3)CC2)c2ccccc21`, the Potency was 1.05 µM (active) in experiment [1]; 0.415 µM (active) in experiment [14]; 0.235 µM (active) in experiment [15]; 0.0743 µM (active) in [4]; 0.0662 µM (active) in [5]; 0.109 µM (active) in [6]. The Potency was 0.0935 µM (active) in experiment [7]; 0.469 µM (active) in [13]; 0.148 µM (active) in experiment [8]; 0.148 µM (active) in experiment [10]; 0.0526 µM (active) in [11].

In the case of `COc1cc2c(cc1OC)[C@@H]1C(=O)c3ccc4c(c3O[C@@H]1CO2)C=CC(C)(C)O4`, the Potency is 5.17 µM (active) in experiment [1]; 0.0743 µM (active) in [15]; 18.7 µM (active) in experiment [3]; 0.0743 µM (active) in experiment [4]; 0.148 µM (active) in [5]; 10.5 µM (active) in experiment [7]. Besides, the results for the Potency in experiment [8], in experiment [10] and in experiment [11] were 13.2 µM (active), 3.32 µM (active) and 18.7 µM (active), respectively. Besides, the Potency result in experiment [13] is “inactive”.
